High-throughput results deposited in PubChem BioAssay by National Center for Advancing Translational Sciences (NCATS).
The list is not random: actives were taken first. Their share in the collection is about 19%.
DT40 TDP1 no CPT: qHTS for Inhibitors of human tyrosyl-DNA phosphodiesterase 1 (TDP1): qHTS in cells in absence of CPT | DT40 Tdp1-/- hTDP1 cells, no CPT, ATP luminescence, 48 h | Potency, µM (doses to about 46.2 µM), hits mostly inhibitors | hit rate 15% among 420,000 | AID 686978, 2013; further: nearly all actives have a fitted effect of over 55% in size
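Cells were dispensed at 400 per well, compounds added by pin tool, plates incubated ≥48 hr at 37 °C, then CellTiter-Glo added for 30 min at room temperature before luminescence reading. Line: DT40 Tdp1-/- complemented with hTDP1; camptothecin omitted.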
TDP1 block: inhibitors of human tyrosyl-DNA phosphodiesterase TDP1 | Potency, µM (titrated, usually from 130 µM), hits mostly inhibitors | recombinant TDP1, AlphaScreen DNA substrate cleavage | Q9NUW8 | hit rate 0.28% among 350,000; further: nearly all actives have a fitted effect of over 40% in size
Target sequence (Q9NUW8 whole entry, looked up): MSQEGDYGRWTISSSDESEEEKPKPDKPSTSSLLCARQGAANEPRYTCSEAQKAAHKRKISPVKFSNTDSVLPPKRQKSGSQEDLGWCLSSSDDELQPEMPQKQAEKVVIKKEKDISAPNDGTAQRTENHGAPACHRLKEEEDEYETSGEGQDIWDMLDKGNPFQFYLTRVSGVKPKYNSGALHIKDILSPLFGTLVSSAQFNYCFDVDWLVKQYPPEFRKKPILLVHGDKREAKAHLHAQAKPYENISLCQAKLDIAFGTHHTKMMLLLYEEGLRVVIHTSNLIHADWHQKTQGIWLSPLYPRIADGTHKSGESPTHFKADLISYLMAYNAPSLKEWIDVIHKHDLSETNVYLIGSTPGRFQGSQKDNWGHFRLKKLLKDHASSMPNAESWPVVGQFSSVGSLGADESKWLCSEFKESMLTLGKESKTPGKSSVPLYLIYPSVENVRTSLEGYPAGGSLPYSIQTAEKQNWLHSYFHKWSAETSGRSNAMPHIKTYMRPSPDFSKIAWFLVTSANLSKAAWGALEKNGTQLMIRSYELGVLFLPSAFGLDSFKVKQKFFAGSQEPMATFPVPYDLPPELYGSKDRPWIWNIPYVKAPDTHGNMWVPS
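Compounds were preincubated with Tdp1 (1 nM final) for 15 min at room temperature before substrate (15 nM final) started a 5 min reaction; beads (10 ug/ml final) were then added for 10 min before AlphaScreen detection.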
ELG1 DNA repair: ELG1-dependent DNA repair inhibition; HEK293T ELG1-luciferase reporter, luminescence, 16 h; DNA damage induced by 5-fluorouridine; Potency, µM (top dose mostly 46.1 µM), actives largely listed as inhibitors; hit rate 2.3% among 330,000; AID 504467; further: nearly all actives have a fitted effect of over 55% in size
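Quantitative HTS, concentration-response format. 2,000 cells/well co-treated with 5-fluorouridine and compound, 16 hr in 5% CO2 at 37 °C; ONE-Glo luminescence read after 30 min.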
TDP1 cell CPT: DT40-hTDP1 cell growth loss with CPT; chicken DT40 Tdp1-/-;hTDP1 cells + 20 nM CPT, ATP luminescence, 48 h; Potency, µM (top dose mostly 46.2 µM), actives largely listed as inhibitors; hit rate 12% among 420,000; further: nearly all actives have a fitted effect of over 55% in size
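Chicken DT40 Tdp1-/- cells complemented with human TDP1, 400 cells/well, exposed to compounds plus 20 nM camptothecin for at least 48 h at 37 C; viability read as ATP content by CellTiter-Glo luminescence.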
IL-1B inflam inh: inhibitors of inflammasome signaling (IL-1 beta secretion); THP-1 LPS/ATP IL-1B secretion, AlphaLISA, 16 h; active compounds read low; activity change, % at 57.5 µM; hit rate 4.7% among 360,000; AID 743279; in the data active means activity change below about -50%; inconclusive means mostly about -30% to -49%
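Secreted IL-1B measured by AlphaLISA bead assay after 16 h compound exposure of THP-1 cells; compounds (final up to 57.5 uM) added 1 h before LPS (250 ng/mL) and ATP (1.25 mM) stimulation; lower signal means less secretion.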
Giardia killer: kills Giardia lamblia. Giardia lamblia trophozoite viability. activity change, % at 7.66 µM, hits read low. hit rate 0.15% among 340,000; in the data active means activity change below about -80%; inconclusive means between about -30% and that limit;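 further: parasites exposed to compound for two days anaerobically before the ATP read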
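Luminescence from cellular ATP indicates surviving trophozoites (100 cells/well) following 48 hrs anaerobic compound treatment at 37 deg C; signal develops 15-30 min at room temperature.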
Of the large screens only hits and unclear results are named; the others gave an inactive call. Unless noted, the call rests on the fitted dose curve; in most records, active means well fitted curve in the direction sought with a large enough effect; inconclusive means small, poorly fitted or top-dose-only effect, or another doubt; inactive means no such curve, though single readings can be large; an effect the other way counts as inactive or inconclusive.

COc1ccc(OC)c(-c2nn(-c3ccccc3)cc2C(=O)NCC(c2cccs2)N2CCOCC2)c1 (stereo not given)	DT40 TDP1 no CPT inconclusive, ELG1 DNA repair inconclusive, TDP1 cell CPT inconclusive, IL-1B inflam inh inconclusive
CCCOC(=O)c1cccc(Nc2nc(CCC)cc(=O)[nH]2)c1	DT40 TDP1 no CPT 15µM, TDP1 cell CPT 16µM (no result: ELG1 DNA repair, IL-1B inflam inh, Giardia killer)
O=C(Nc1ccccc1)N1CC2(CCN(S(=O)(=O)c3ccccc3)CC2)C1	none (no result: TDP1 block, ELG1 DNA repair, IL-1B inflam inh, Giardia killer)
O=C(C1=C[C@@H](c2ccc(C(F)(F)F)cc2)C[C@@H](OCCCCO)O1)N1CCCCCCC1	DT40 TDP1 no CPT inconclusive, TDP1 cell CPT 23.1µM (no result: TDP1 block, ELG1 DNA repair)
Cc1cc2cc3c(=O)[nH]c(=O)[nH]c3nc2cc1C	none (no result: DT40 TDP1 no CPT, TDP1 cell CPT, IL-1B inflam inh, Giardia killer)
O=c1[nH]c(=S)ccn1C1OC(CO)C(O)C1O (stereo not given)	DT40 TDP1 no CPT inconclusive, TDP1 cell CPT inconclusive (no result: TDP1 block, ELG1 DNA repair)
COCCn1c(=O)c(CCc2ccccc2)nc2cnc(Nc3ccccc3)nc21	none (no result: TDP1 block, ELG1 DNA repair, IL-1B inflam inh, Giardia killer)
Cc1ccc(NCc2cccn2-c2nnc(N3CCC(C(=O)NCCC(C)C)CC3)s2)cc1	DT40 TDP1 no CPT 21µM, TDP1 cell CPT inconclusive (no result: ELG1 DNA repair, IL-1B inflam inh, Giardia killer)
COc1ccc(N2CCN(C(CNC(=O)OCc3ccccc3)c3ccco3)CC2)cc1 (stereo not given)	DT40 TDP1 no CPT inconclusive, TDP1 cell CPT inconclusive, IL-1B inflam inh -76
COc1cc(OC)c(-c2cc(C(=O)O)ccc2OC)c(OC)c1	none
O=C(NCC1CCCCC1)c1nnc(C(=O)NCC2CCCCC2)c2c1[nH]c1ccccc12	none (no result: DT40 TDP1 no CPT, ELG1 DNA repair, TDP1 cell CPT, IL-1B inflam inh, Giardia killer)
Oc1ccc(N2CCN(Cc3c(-c4ccccc4)nc4ccccn34)CC2)cc1	DT40 TDP1 no CPT 14.6µM, TDP1 cell CPT inconclusive
CCOc1cc(C(=O)Nc2ccc(F)cc2)cc(Br)c1OC	DT40 TDP1 no CPT inconclusive, ELG1 DNA repair inconclusive
CN(Cc1ccccc1)C(=O)c1cccc(NC(=O)Cc2ccc(NC(=O)C3CCCN(C(=O)C4CCCC4)C3)cc2)c1 (stereo not given)	DT40 TDP1 no CPT inconclusive, TDP1 cell CPT inconclusive (no result: TDP1 block, ELG1 DNA repair)
COc1ccccc1CN1CCC(n2cc(C(=O)N3CCCCC3)nn2)CC1	none (no result: TDP1 block, ELG1 DNA repair, IL-1B inflam inh, Giardia killer)
CCCCN(C)C(=O)c1cc2cc3ccc(OC)cc3nc2o1	ELG1 DNA repair inconclusive, IL-1B inflam inh inconclusive (no result: TDP1 block)
CN(C)c1ccc(/C=C2\CCC/C(=C\c3ccccc3)C2=O)cc1	DT40 TDP1 no CPT inconclusive, ELG1 DNA repair inconclusive, TDP1 cell CPT inconclusive, IL-1B inflam inh -65
Cc1cccc(C)c1OCc1nc2c3cnn(-c4cccc(F)c4)c3ncn2n1	DT40 TDP1 no CPT 16.4µM, TDP1 cell CPT 18.4µM (no result: ELG1 DNA repair, IL-1B inflam inh, Giardia killer)
CC(C)C[C@@H](CN1CCC[C@H]1CN1C(=O)C(=O)NC[C@@H]1Cc1ccc(O)cc1)N1C[C@H](Cc2ccccc2)N(CC2CCCCCC2)C(=O)C1=O	DT40 TDP1 no CPT inconclusive, TDP1 cell CPT inconclusive, IL-1B inflam inh -91 (no result: TDP1 block, ELG1 DNA repair, Giardia killer)
CC(=O)c1ccc(-c2cc(C3C4C=CCC(C)C4C(=O)N3Cc3ccccc3)ccc2F)cc1 (stereo not given)	none (no result: DT40 TDP1 no CPT, ELG1 DNA repair, TDP1 cell CPT, IL-1B inflam inh)
O=[N+]([O-])c1cccc(COc2ccc(CN3CCCCC3)cc2)c1	DT40 TDP1 no CPT 23µM, TDP1 cell CPT 21µM (no result: TDP1 block, ELG1 DNA repair)
COc1cccc2sc(N3CCN(C(=O)c4cccs4)CC3)nc12	ELG1 DNA repair inconclusive, TDP1 cell CPT inconclusive
COC(=O)c1sccc1S(=O)(=O)Nc1ccc(C(O)(C(F)(F)F)C(F)(F)F)cc1	DT40 TDP1 no CPT 20.6µM, TDP1 cell CPT 18.4µM (no result: TDP1 block, ELG1 DNA repair, Giardia killer)
Cc1ccc(C)c(NC(=S)N=Nc2c(O)n(C)c3ccc(S(=O)(=O)N4CCOCC4)cc23)c1	DT40 TDP1 no CPT 2.91µM, ELG1 DNA repair inconclusive, TDP1 cell CPT 4.11µM
COc1ccc(Oc2nc3c(c(=O)n(C)c(=O)n3C)n2Cc2ccc(Cl)cc2Cl)cc1	DT40 TDP1 no CPT 21µM, TDP1 cell CPT inconclusive (no result: ELG1 DNA repair, IL-1B inflam inh, Giardia killer)
Clc1ccc(/C(Cc2nc3ccccc3[nH]2)=N\Nc2ccccc2)cc1	DT40 TDP1 no CPT inconclusive, ELG1 DNA repair inconclusive, TDP1 cell CPT inconclusive, IL-1B inflam inh -84 (no result: TDP1 block)
